Consider 21 molecules from ChEMBL document CHEMBL3988442, “University of Dundee, Small-Polar-MMV Screening Library” (2021).

The experiment deals with AMP-activated protein kinase, AMPK (Homo sapiens) (UniProt P54646+O43741+P54619+Q9UGJ0+Q9Y478+Q13131+Q9UGI9). The experiment is described as follows: AMP-dependent Kinase enzyme assay. An in vitro enzyme assay that detects ADP turnover that is directly proportional to AMPK activity. This uses naive AMPK that is activated during the assay with MK-8722. Format: functional. Details: scale not given: direction of the effect not stated beside the values. To be noted: 30 µM.

Structures are written as SMILES.

Regarding `CC(=O)N1CCCC1CCc1ccc(Cl)nn1` (stereo unspecified), the Percent Effect came to 12.8%.

In the case of `COc1ccc(N2CCC(NC(=O)c3ccc(C#N)cc3)CC2)cc1`, the Percent Effect amounted to 5.1%.

Consider `COc1ccc(CN2CC[C@@]3(O)CCCC[C@H]3C2)cc1C(=O)O`, for which the Percent Effect was -10%.

Take `O=C(c1cncc(NCC2COc3ccccc3C2)n1)N1CCOCC1` (stereo unspecified): the Percent Effect amounted to 7.56%.

As to `O=C(c1coc(COc2ccccc2F)n1)N1CCC[C@H]1CO`, the Percent Effect amounted to 8.7%.

Take `CC(C)c1ccc(/C=C/CC(=O)NC2CCS(=O)(=O)CC2)cc1`: the Percent Effect is -2.16%.

`CN(CCCO)C(=O)c1ccc2c(c1)nc(N1CC[C@H](O)C1)n2C`: the Percent Effect was determined as 6.47%.

Turning to `CN(C)c1ccc(C(=O)N2CCC(c3cc4cnccc4[nH]3)CC2)cc1`, the Percent Effect came out at 20.5%.

Turning to `CC(C)c1nc(CN2CCN(C(=O)OC(C)(C)C)C(C)C2)no1` (stereo unspecified), the Percent Effect amounted to 1.33%.

With `CC(NC(=O)c1ccc(C(N)=O)cc1)c1cccc(N2CCOC2=O)c1` (stereo unspecified), the Percent Effect was 4.89%.

`CCc1nc(C)c(CN2CCOC(Cc3cccc4ccccc34)C2)[nH]1` (stereo unspecified): the Percent Effect was -0.756%.

Turning to `COCC1CCCN(c2cncc(OCc3ccccc3)n2)C1` (stereo unspecified), the Percent Effect is 1.9%.

For the molecule `Cc1cc(NCCc2nc(C)cs2)nc(-c2cccnc2)n1`, the Percent Effect was determined as 5.81%.

As for `OC(c1cnn(-c2ccccc2)c1)C(F)(F)F` (stereo unspecified), the Percent Effect was -6.83%.

Take `CC(C)[C@@H]1CN(c2ccc(C(F)(F)F)cn2)C[C@H]1NS(C)(=O)=O`: the Percent Effect was 3.23%.

For the molecule `O=C(O)c1ccn(-c2cccc(NC(=O)c3ccccc3Cl)c2)n1`, the Percent Effect stood at 0.768%.

Consider `Cc1ccc(-c2nnn(CCN3C(=O)CCC3=O)n2)cc1`, for which the Percent Effect was -8.21%.

For `COc1ccc(OCc2noc(CN(C)C3CCS(=O)(=O)C3)n2)cc1` (stereo unspecified), the Percent Effect is -2.23%.

For `CC(=O)c1cnc(NCCN2CCCC(c3ccccc3)C2)nc1C` (stereo unspecified), the Percent Effect was -7.52%.

Regarding `Cc1cnn(CCCNC(=O)NCCS(=O)(=O)Nc2ccccc2)c1`, the Percent Effect was 13.3%.

Turning to `CCC(CNS(=O)(=O)c1cccc(C(=O)OC)c1)N1CCCC1` (stereo unspecified), the Percent Effect was -8.76%.
